Laboratory results reported in PubChem BioAssay.
Active and inactive are the calls of the source.

Assay: optical density change of DRC41 E. coli – strain DRC41, OD650, 24 h, E. coli filamentation project, primary screen (AID 1093);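 further: MC1000 strain lacking acrAB efflux and sulA so SOS filamentation is blocked; test concentration not given here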
Settings: E. coli DRC41 growth, higher = more signal, called active from +8 up or from −8 down

z-score, inactive:
CCOC(=O)[C@H](Cc1ccccc1)NC(=O)CCC1CC(OC(=O)NCc2ccc3c(c2)OCO3)CC2(CCCC(COC(=O)NCc3cccc(C(F)(F)F)c3)O2)O1 (stereo partly specified) -1.29, CC(=O)OC[C@H]1O[C@@H](ON=C[C@@H](C)[C@H](OCc2ccccc2)C(C)C)[C@H](OC(C)=O)[C@@H](OC(C)=O)[C@@H]1OC(C)=O -0.057, O=C1[C@H]2[C@H]3[C@H](O)[C@H](O)CC(=NOCc4ccccc4)[C@H]3CC[C@H]2C(=O)N1C[C@@H]1CCCO1 0.0096, CO[C@@H]1COC(=O)[C@@H]2CCCN2C(=O)[C@@H](C)COC(=O)[C@H](COCc2ccccc2)NC(=O)CC=C[C@H]1C -1.99, C=C(/C(=C/C[C@H](OC(C)=O)c1ccc(OCCO)cc1)c1cnc2ccccc2c1)C(C)C 1.19, COC(=O)CC=C[C@@H](C)[C@H](OC)c1ccccc1Br 0.469, COc1ccccc1CN1C(=O)c2ccccc2[C@@H](C(=O)NCC(F)(F)F)[C@@H]1c1ccc(CO)cc1 1.49, O=C1[C@H]2[C@H]3[C@H](O)[C@H](O)CC(=NO[C@@H]4O[C@H](CO)[C@@H](O)[C@H](O)[C@H]4O)[C@H]3CC[C@H]2C(=O)N1C1CCCCC1 0.15, CC(C)=CCCC(C)=CCON=C1C[C@@H](O)[C@@H](O)[C@@H]2[C@@H]3C(=O)N(C[C@@H]4CCCO4)C(=O)[C@@H]3CC[C@@H]12 0.325, C=CC[C@@H]1C=C[C@H](ON=C2c3cc(OC)ccc3O[C@H](c3cccc(OC)c3)[C@H]2O)[C@@H](CO)O1 0.686, CCc1cc2c(nc1CC)CCN(CCC(C)=NOC[C@@H](O)COCc1ccco1)C2 0.903, CCN1C(=O)[C@H]2[C@H]3[C@H](O)[C@H](O)CC(=NOC(C)CN4CCCCc5nc(C)c(C)cc54)[C@@H]3CC[C@H]2C1=O (stereo partly specified) 1.03, COCCOC(=O)N1C(=O)[C@@]2(c3cc(C#CC4(O)CCCCCC4)ccc31)[C@H](c1ccc(OCCO)cc1)N1[C@H](c3ccccc3)[C@H](c3ccccc3)OC(=O)[C@H]1[C@@H]2C(=O)NC[C@H](O)c1ccccc1 1.6, CC1CC/C=C\[C@H]2OC34C=CCN(C(C)C)C(=O)[C@H]3N(CCCO)C(=O)[C@@H]4C2C(=O)O1 (stereo partly specified) 1.14, CCCNC(=O)OC[C@H]1O[C@H](CCON=CC[C@@H]2C=C[C@H](OC(C)=O)[C@@H](COC(C)=O)O2)C=C[C@@H]1Oc1ccc(OC)cc1 0.457, Cc1ccc(S[C@]2(C(=O)O)CC(=O)N(Cc3ccccc3)[C@@H]2c2ccc(CO)cc2I)cc1 -0.104, CC(=O)C[C@H](O)[C@@H](NC(=O)OC(C)(C)C)C(C)C -0.972, COC(=O)C1=CCC(c2cccc(Cl)c2)O1 (stereo unspecified) -0.215, COCCCNC(=O)[C@@]1(CCS(=O)(=O)c2ccccc2)N=C(c2ccc(OCCCO)cc2)O[C@H]1c1ccccc1 2.54, O=C(NN=C1C[C@@H](O)[C@@H](O)[C@@H]2[C@@H]3C(=O)N(c4cccc(Oc5ccccc5)c4)C(=O)[C@@H]3CC[C@@H]12)OCc1ccccc1 0.108, CCOC(=O)NN=C1C[C@@H](O)[C@@H](O)[C@@H]2[C@@H]3C(=O)N(C[C@@H]4CCCO4)C(=O)[C@@H]3CC[C@@H]12 0.757, COC(=O)c1c(CC[C@@H](CO)NC(=O)N[C@H](Cc2ccccc2)Cn2cc(-c3ccccc3N)nn2)oc(C(C)=O)c1C(=O)OC 0.382, CC(CCN1CCc2nc(-c3ccccc3)c(-c3ccccc3)cc2C1)=NOC(C)CN1CCCCc2nc(C)c(C)cc21 (stereo unspecified) 0.74, CCCNC(=O)[C@@H]1c2ccccc2C(=O)N(Cc2ccccc2Cl)[C@H]1c1ccc(CO)cc1 2.2, COc1ccc(O[C@H]2C=C[C@@H](c3ccccc3)O[C@@H]2COC(=O)CCC(C)=NOCC[C@@H]2C=C[C@H](OC(C)=O)[C@@H](COC(C)=O)O2)cc1 -0.211, CC(C)OC(=O)C=C1C[C@@H](c2ccc(C#N)cc2)O[C@@H](c2ccc(C#N)cc2)O1 0.554, CCCC=C(CCC)[C@@H](NC(=O)c1ccc(-c2ccccc2)cc1)c1ccc(C(=O)OC)cc1 -0.665, CCCC[C@@H](O)C1=C(C)C[C@H]2C(=O)N(Cc3ccccc3)C(=O)[C@H]2[C@H]1CO 0.706, COCCNC(=O)OCC1CCCC2(CC(OC(=O)NCCc3ccc(F)cc3)CC(CCC(=O)N[C@@H](C)C(=O)OC)O2)O1 (stereo partly specified) 0.0947, C[N+](C)(C)CCCCCCNC(=O)[C@@H]1C[C@@H]2C(=O)N3CCC[C@H]3C(=O)N2[C@@H]1c1cccc(OCCO)c1 0.784, CC(C)C[C@@H]1NC(=O)[C@H]2C[C@@H](C(=O)O)[C@@H](c3ccc(O)cc3)N2C1=O 0.831, O=C1O[C@@H](c2ccccc2)[C@@H](c2ccccc2)N2[C@@H](c3ccccc3OCCO)[C@]3(C(=O)Nc4ccc(C#CCCO)cc43)[C@@H](C(=O)O)[C@H]12 0.481, CO[C@H]1COC(=O)[C@H](C)COC(=O)CC=C[C@@H](C)[C@H](OC)COC(=O)CC=C[C@@H]1C 0.614, C=CCC(OC(C)=O)[C@@H]1[C@@H](N(Cc2cc3ccccc3o2)C(=O)Cc2ccc(F)cc2)c2cc(OCCCO)ccc2N1C(=O)Cc1ccc(OC)cc1 (stereo partly specified) -0.824, CO[C@@H]1COC(=O)[C@H](C)NC(=O)[C@@H](C)COC(=O)CCC[C@H]1C -0.183, CC(C)(C)OC(=O)CC[C@]1(C(N)=O)COC(c2ccc(OCCCO)cc2)=N1 0.308
